A selection: hits, their analogues and other compounds. The true share with any hit is near 1.2%.
NR2F2 inh: NR2F2 (human) inhibition, primary screen | P24468 | HEK293T NGFI-A luciferase reporter, luminescence | inhibition, % at 8.6 µM | hit rate 0.7% among 370,000 | AID 686940;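 active = inhibition above a per-plate cutoff, mean inhibition of test wells between control levels plus 3 SD, cut at about 38% in these data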;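 also: cells cotransfected with COUP-TFII expression vector driving the NGFI-A reporter; 0% = median of COUP-TF2 test wells and 100% = reporter-only cells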
Efflux pump inh: antifungal efflux pump inhibition, Nile Red retention | S. cerevisiae Candida pump triplex | inhibition, % at 10 µM | hit rate 0.44% among 330,000;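 active = plate passing quality check with inhibition over a set limit, or well fluorescence over plate mean plus 4 SD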;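 also: Nile Red retained in pooled yeast measured as flow cytometry median fluorescence; 0% = buffer negative control and 100% = Enniatin B positive control; higher means more Nile Red kept so more efflux inhibition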
LRH-1 inv ag: inverse agonists of human LRH-1 (NR5A2); inhibition, % at 3.6 µM; hit rate 0.13% among 360,000; AID 602396; HEK293T StAR-luciferase reporter, LRH-1 transfected, 24 h; O00482;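 active = inhibition above the mean inhibition of all tested compounds plus 3 SD, cut at about 73% in these data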;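 also: 0% = DMSO wells and 100% = reporter-only cells lacking LRH-1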
SRC2 inh: human SRC2 (NCOA2) inhibition. Q15596. hit rate 0.17% among 370,000. inhibition, % at 9 µM. HEK293 GAL4-SRC2 luciferase reporter, luminescence;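 active = inhibition above the mean inhibition of all tested compounds plus 3 SD, set per campaign, cut at about 52% in these data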;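 also: 0% = DMSO treated cells and 100% = cells given Gossypol at 36 µM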
SRC3 inh: human NCOA3 inhibition | hit rate 0.17% among 360,000 | HEK293 GAL4-SRC3 luciferase reporter, luminescence | inhibition, % at 3.6 µM;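 active = inhibition above a per-campaign cutoff, the mean of all compounds plus 3 SD, cut at about 60% in these data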;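 also: 0% = DMSO-treated cells and 100% = gossypol-treated cells at 36 µM; higher means less SRC3-driven luciferase light from the GAL4 reporter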
NCOA1 inh: inhibitors of human steroid receptor coactivator 1 (SRC1) | HEK293 GAL4-SRC1 luciferase reporter, luminescence | inhibition, % at 3.6 µM | hit rate 0.12% among 360,000 | AID 588354;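 active = inhibition above the campaign mean plus 3 SD, with each screening campaign given its own cutoff, cut at about 60% in these data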;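 also: 0% = DMSO treated cells and 100% = gossypol at 36 µM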
VP16 Luc counter: VP16 inhibition counter-screen for COUP-TFII. AID 687007. HEK293 Gal4-VP16 luciferase reporter, luminescence. shares compounds with NR2F2 inh. hit rate 25% among 2,500. inhibition, % at 8.5 µM; in the data active = inhibition above about 13%
NR2F2 inh conf: COUP-TFII (NR2F2) inhibition, confirmation assay. shares compounds with NR2F2 inh. HEK293 NGFI-A luciferase reporter, luminescence. inhibition, % at 8.5 µM. hit rate 45% among 2,500. AID 687008;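 active = mean inhibition over three repeats above a set limit taken from the earlier primary screen, cut at about 38% in these data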;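 also: 100% = cells given the luciferase reporter alone without the COUP-TF2 vector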
* marks the source's active call; other numbers are inactive results; · = no result given; ! = not confirmed by another sample.

SMILES	NR2F2 inh	Efflux pump inh	LRH-1 inv ag	SRC2 inh	SRC3 inh	NCOA1 inh	VP16 Luc counter	NR2F2 inh conf
COc1ccc2cc3c(N)nn(C(=O)c4ccccc4Cl)c3nc2c1	45*	0	50	39	60	74*	23*	36
CC1=C(C(=O)OCc2ccc3c(c2)OCO3)C(c2ccc(F)cc2)NC(=O)N1 (centres undefined)	38*	0	60	44	61	74*	23*	28
CC(C)(C)OC(=O)NCCCCCc1nnc(SCC(N)=O)o1	8	0	-22	6	-49	4	·	·
NS(=O)(=O)c1ccc(CCNC(=O)CN2CCC(Cc3ccccc3)CC2)cc1	38*	0	17	22	19	17	-4	12
Cc1cccc(C(C)C)c1NC(=O)CSc1ncnc2[nH]ncc12	10	0	9	10	2	1	·	·
O=C(Nc1nc(-c2ccccc2)cs1)c1ccccc1NS(=O)(=O)c1ccc(F)cc1	55*	-1	75*	25	60	44	-4	32
Cc1nc(SCC(=O)Nc2nccs2)c(C#N)c(C)c1C	26	0	-11	14	16	7	·	·
CCOC(=O)c1cc2c(C)n(-c3ccc(C)cc3)c(C)c2ccc1=O	41*	0	-20	-12	-31	-30	-137	-19
COc1ccc(CCc2nnc(CCC(=O)N(C)Cc3ccncc3C)o2)cc1	1	0	3	-10	10	-9	·	·
Cc1cc(-c2n[nH]c(=S)n2-c2ccccc2C)cs1	4	0	-12	-7	-1	-1	·	·
CS(=O)(=O)N(CCC#N)Cc1ccc(/C=C2\C(=O)Nc3ccccc32)o1	38*	0	13	46	51	29	-3	21
CCOc1ccc(N=C(NN)c2ccc3ccccc3n2)cc1	40*	0	16	38	44	43	-41	-14
COc1cccc(S(=O)(=O)NCc2ccc(C(=O)Nc3ccc(C)cc3)cc2)c1	3	0	-22	-2	-2	-3	·	·
O=C(Cc1ccc(F)cc1)OCN1C(=O)c2ccccc2C1=O	-2	0	-22	-6	19	-4	·	·
COc1ccc2c(CN3CCOCC3)cc(=O)oc2c1	-9	·	-10	18	26	-24	·	·
COc1ccc(N=Nc2cc(C)ccc2O)cc1	-53	0	-140	-67	-66	-151	·	·
O=C(/C=C/c1ccccc1)CCN1CCOCC1	-6	·	-15	-8	-4	-41	·	·
CCOc1ccc(OCc2ccc(C(=O)NN=Cc3ccc[nH]3)cc2)cc1	73*	0	86*	-28	53	-5	-4	71*
Nc1ccc(Nc2nc(-c3cc4ccccc4oc3=O)cs2)cc1	-24	0	-46	-55	-76	-118	·	·
O=C(NCc1cccnc1)c1c(F)c(F)c(F)c(F)c1F	3	0	12	-37	1	-9	·	·
Cc1ccc(NC(=O)COc2ccc(N(C)C(=O)C(C)(C)C)cc2)cc1S(=O)(=O)N1CCCCC1	74*	0	25	15	10	10	3	54*
CCCCCCCCCCn1ccc(=N)cc1	82*	1	86*	26	71*	48	13*	79*
COc1ccccc1NS(=O)(=O)c1cc(NC(=O)c2ccc(Cl)nc2)ccc1Cl	68*	-1	38	18	40	23	15*	60*
CCOc1ccc(-c2cc(CCCC(=O)Nc3cc(OC)ccc3OC)no2)cc1	67*	0	17	73*	15	4	38*	32
CC(=O)Nc1ccc(C(=O)Nc2cccc(S(=O)(=O)N(C)c3ccccc3)c2)cc1	16	0	11	3	-21	-22	·	·
SMILES	NR2F2 inh	Efflux pump inh	LRH-1 inv ag	SRC2 inh	SRC3 inh	NCOA1 inh	VP16 Luc counter	NR2F2 inh conf
CC1=CC(=O)C(Sc2ccc(C)cc2)=CC1=O	-9	·	15	31	-15	-48	·	·
CCOc1ccc(NC(=O)CN(C)C(=O)c2cc([N+](=O)[O-])ccc2Sc2ccccc2)cc1OCC	9	·	-8	-3	24	3	·	·
CNC1=C(N(C(C)=O)c2ccc(Br)cc2)C(=O)c2ccccc2C1=O	48*	0	97*	46	81*	81*	17*	36
Cn1ccc(NC(=O)c2ccc(Cl)cc2Cl)n1	-39	0	-95	-36	-47	-75	·	·
CC(C)(C)n1nnnc1C(c1ccccc1)N1CCN(C/C=C/c2ccccc2)CC1 (centres undefined)	-27	·	23	-35	12	4	·	·
COc1cc(C(=O)N/C(=C\c2cn(C)c3ccccc23)C(=O)NCCCN2CCOCC2)cc(OC)c1OC	-4	0	6	8	7	-6	·	·
Cc1ccc(OCC(=O)NC(=S)Nc2ccccn2)c(Br)c1	50*	0	8	35	27	30	-54	12
COCCn1c(C)cc(C(=O)CSc2nc3ccccc3o2)c1C	-39	0	-128	-64	-64	-80	·	·
O=C1/C(=C/c2ccccc2)CN(C(=O)CCN2CCOCC2)C/C1=C\c1ccccc1	57*	·	53	13	13	-45	35*	26
CC1(C)Oc2cc3oc(-c4cc(O)cc(O)c4)cc3cc2CC1O (centres undefined)	41*	0	13	7	0	13	-68	15
Cc1ccc(C(=O)NNC(=O)CCCN2C(=O)/C(=C/c3ccccc3Cl)SC2=S)cc1	47*	0	11	63*	34	21	32*	33
CCc1cccc(OCC(=O)Nc2ccc(C)c(S(=O)(=O)N3CCCCCC3)c2)c1	40*	0	-9	7	21	-10	3	18
Cn1ccnc1SC(=O)N1c2ccccc2Sc2ccccc21	-7	0	-25	3	1	4	·	·
Cc1cccc(OCCC(=O)Nc2ccc(C)c(S(=O)(=O)N3CCCCC3)c2)c1	38*	0	1	-34	24	10	-7	8
CSc1ccc(Cn2c(C)c(C(=O)NCc3ccc(C(C)C)cc3)sc2=O)cc1	-1	·	-6	2	3	2	·	·
CCOc1ccccc1NC(=O)Cc1coc2ccc(C)cc12	-3	0	-6	-12	10	-12	·	·
Cc1nnsc1C(=O)NC1CCCc2c1cnn2-c1ccc(C(C)(C)C)cc1 (centres undefined)	65*	0	42	37	23	11	-2	66*
CS(=O)(=O)c1ccc(NC(=O)c2cccc(S(=O)(=O)N3CCN(Cc4ccccc4)CC3)c2)cc1	41*	0	8	-2	19	-22	-6	16

Screening results (PubChem BioAssay)
